Assay [1] is described as follows: qHTS assay to identify small molecule agonists of the sonic hedgehog signaling (Shh) pathway (AID 1259368).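 Also: NIH/3T3-derived 3T3Gli1-Luc cells carrying a stable Gli1-driven firefly luciferase reporter; series mostly up to about 92 µM; nearly all actives have a fitted effect of over 15% in size.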 The gist of the method: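 3T3Gli1-Luc (NIH/3T3 clone, stable Gli1-Luc); 4 hr pre-incubation, then cpd in DMSO 24 hr, 37 C/5% CO2; luciferase reagent 30 min RT; luminescence.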
(In general: Quantitative high-throughput screening tests each substance at several concentrations.)

Assay [2] is described as follows: qHTS assay to identify small molecule antagonists of the sonic hedgehog signaling (Shh) pathway (AID 1259369). Also: nearly all actives have a fitted effect of over 45% in size. Also: potency is read from the fitted curve at half-maximal effect. In a few lines: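 3T3Gli1-Luc, conditioned-medium-stimulated, 24hr cpd, 37C/5% CO2; Gli1-driven firefly Luc luminescence after 30min RT with luciferase reagent. Cells plated 4hr before cpd.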
Assay [3] concerns the target Estrogen receptor beta (Homo sapiens) (UniProt Q92731). Put plainly: qHTS assay to identify small molecule agonists of the estrogen receptor beta (ER-beta) signaling pathway (AID 1259377; active = well fitted activation curve with a large enough effect in the signal ratio in the repeat runs, not every such curve was filed as active; the % refers to the signal ratio; also: potency is read from the fitted curve at half-maximal effect). In a few lines: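 Agonist mode cell assay in GripTite HEK293T cells expressing an ER-beta fusion that drives beta-lactamase from an Upstream Activator Sequence; 16 hr compound exposure at 37C, then 2 h LiveBLAzer B/G FRET substrate at room temperature, fluorescence read-out.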

The target is the same in assay [4]. As to the kind of experiment: qHTS assay to identify small molecule antagonists of the estrogen receptor beta (ER-beta) signaling pathway (AID 1259378; active = well fitted inhibition curve with a large enough effect in the signal ratio in the repeat runs, not every such curve was filed as active; the % refers to the signal ratio; also: potency is read from the fitted curve at half-maximal effect). In a few lines: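 ER-beta-UAS-bla HEK293T (GripTite) cells in 2% charcoal-stripped FBS medium were preincubated 6 hr at 37C, dosed with compound, then stimulated with 1 nM E2 (final) for 16 hr; beta-lactamase reporter read by B/G FRET fluorescence after 2 hr substrate loading.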

The nature of assay [5]: qHTS assay to identify small molecule agonists of the androgen receptor (AR) signaling pathway in the presence of an antagonist - cell viability counter screen (AID 1259379; active = well fitted curve in the direction sought with a large enough effect in the repeat runs; an effect the other way counts as inactive or inconclusive; also: nearly all actives have a fitted effect of over 25% in size; also: potency is read from the fitted curve at half-maximal effect;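 as to activity change, negative = cytotoxicity: MDA-kb2 human breast cancer cells carrying an MMTV luciferase reporter; series mostly up to about 92 µM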). In a few lines: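 Cells: MDA-kb2 (MMTV-luc, AR and GR elements), 3,000/well, 5 hr settle. Added: nilutamide 3.0uM final, then compounds (15 conc.). Incubation: 16 hr, 37C, no CO2. Read-out: CellTiter-Fluor, 1 hr, fluorescence.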

A short description of assay [6]: qHTS assay to identify small molecule antagonists of the estrogen receptor beta (ER-beta) signaling pathway - cell viability counter screen (AID 1259382; active = well fitted curve in the direction sought with a large enough effect in the repeat runs; an effect the other way counts as inactive or inconclusive; also: nearly all actives have a fitted effect of over 55% in size; also: potency is read from the fitted curve at half-maximal effect; as to activity change, negative = cytotoxicity: series mostly up to about 92 µM). In a few lines:
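Cells: ER-beta-UAS-bla HEK293T, 2,000/well, 2% CS-FBS, 6 hr settle. Cpd + E2 (1nM final), 16 hr, 37C/5% CO2. Bla FRET substrate 2 hr RT, then CellTiter-Glo 30 min RT, luminescence.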

For assay [7], the target named is Estrogen receptor (Homo sapiens) (UniProt P03372). Put plainly: qHTS assay to identify small molecule agonists of the estrogen receptor alpha (ER-alpha) signaling pathway in the presence of an antagonist (AID 1259383). Also: nearly all actives have a fitted effect of over 15% in size. Also: potency is read from the fitted curve at half-maximal effect. As to activation: top concentration of the series differs between compounds. In a few lines:
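VM7Luc4E2, endog. ER-alpha + 4×ERE-luc; charcoal-stripped FBS, phenol red-free, 5 d; 24hr plating; +10.0nM ICI-182,780 (final); cpds 15 conc, 22hr, 37C/5% CO2; ONE-Glo luminescence.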

The nature of assay [8]: qHTS assay to identify small molecule agonists or antagonists of the thyroid stimulating hormone receptor (TSHR) signaling pathway - wild type cell line counter screen (AID 1259384). The gist of the method: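 Wild-type HEK293 cells were plated 18 h at 37 C/5% CO2, pin-dosed with compound plus Ro20-1724 medium, held 30 min at room temperature, then given cAMP-d2 and anti-cAMP-cryptate; fluorescence was read after 1 h. Fifteen concentrations, triplicate.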

In assay [9] the target is Androgen receptor (Homo sapiens) (UniProt P10275). Put plainly: qHTS assay to identify small molecule agonists of the androgen receptor (AR) signaling pathway in the presence of an antagonist (AID 1259381). Also: nearly all actives have a fitted effect of over 15% in size. In a few lines: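 MDA-kb2 cells, 3,000/well, rested 5hr at 37C/0% CO2 → nilutamide 3.0uM final or buffer → compounds, 15 conc. → 16hr at 37C → ONE-Glo, 30min RT → luminescence.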

The nature of assay [10]: qHTS assay to identify small molecule agonists of the estrogen receptor beta (ER-beta) signaling pathway - cell viability counter screen (AID 1259380; active = well fitted curve in the direction sought with a large enough effect in the repeat runs; an effect the other way counts as inactive or inconclusive; also: nearly all actives have a fitted effect of over 30% in size; also: potency is read from the fitted curve at half-maximal effect). The gist of the method:
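HEK293T ER-beta-UAS-bla; 2% CS-FBS; 6 hr pre-plate, 16 hr cpd at 37C/5% CO2; LiveBLAzer read first, then CellTiter-Glo 30 min RT, luminescence.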

Unmarked numbers belong to inactive results. Inconclusive results are not listed. The source made the active and inactive calls. Unless noted, calls follow the shape of the full dose curve.
% is scaled to controls: 0 for no effect and ±100 for the full control effect.

Estrogen receptor (Homo sapiens), sequence (P03372 whole entry, looked up): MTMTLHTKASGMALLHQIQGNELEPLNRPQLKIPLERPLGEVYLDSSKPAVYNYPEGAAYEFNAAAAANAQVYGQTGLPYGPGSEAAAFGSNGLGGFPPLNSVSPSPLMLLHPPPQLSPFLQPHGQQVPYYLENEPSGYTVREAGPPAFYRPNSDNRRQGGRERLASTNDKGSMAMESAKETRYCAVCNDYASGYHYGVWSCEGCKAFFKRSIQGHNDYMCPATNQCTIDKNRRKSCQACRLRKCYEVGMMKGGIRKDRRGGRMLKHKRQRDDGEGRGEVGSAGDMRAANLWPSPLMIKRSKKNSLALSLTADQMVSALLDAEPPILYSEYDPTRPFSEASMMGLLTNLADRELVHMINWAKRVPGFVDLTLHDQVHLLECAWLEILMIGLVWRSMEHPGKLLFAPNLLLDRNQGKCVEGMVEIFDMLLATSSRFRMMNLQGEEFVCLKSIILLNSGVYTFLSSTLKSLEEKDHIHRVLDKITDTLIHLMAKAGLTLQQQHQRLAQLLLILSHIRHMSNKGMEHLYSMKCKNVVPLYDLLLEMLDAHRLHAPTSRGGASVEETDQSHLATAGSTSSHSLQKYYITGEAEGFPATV
Androgen receptor (Homo sapiens), sequence (P10275 whole entry, looked up): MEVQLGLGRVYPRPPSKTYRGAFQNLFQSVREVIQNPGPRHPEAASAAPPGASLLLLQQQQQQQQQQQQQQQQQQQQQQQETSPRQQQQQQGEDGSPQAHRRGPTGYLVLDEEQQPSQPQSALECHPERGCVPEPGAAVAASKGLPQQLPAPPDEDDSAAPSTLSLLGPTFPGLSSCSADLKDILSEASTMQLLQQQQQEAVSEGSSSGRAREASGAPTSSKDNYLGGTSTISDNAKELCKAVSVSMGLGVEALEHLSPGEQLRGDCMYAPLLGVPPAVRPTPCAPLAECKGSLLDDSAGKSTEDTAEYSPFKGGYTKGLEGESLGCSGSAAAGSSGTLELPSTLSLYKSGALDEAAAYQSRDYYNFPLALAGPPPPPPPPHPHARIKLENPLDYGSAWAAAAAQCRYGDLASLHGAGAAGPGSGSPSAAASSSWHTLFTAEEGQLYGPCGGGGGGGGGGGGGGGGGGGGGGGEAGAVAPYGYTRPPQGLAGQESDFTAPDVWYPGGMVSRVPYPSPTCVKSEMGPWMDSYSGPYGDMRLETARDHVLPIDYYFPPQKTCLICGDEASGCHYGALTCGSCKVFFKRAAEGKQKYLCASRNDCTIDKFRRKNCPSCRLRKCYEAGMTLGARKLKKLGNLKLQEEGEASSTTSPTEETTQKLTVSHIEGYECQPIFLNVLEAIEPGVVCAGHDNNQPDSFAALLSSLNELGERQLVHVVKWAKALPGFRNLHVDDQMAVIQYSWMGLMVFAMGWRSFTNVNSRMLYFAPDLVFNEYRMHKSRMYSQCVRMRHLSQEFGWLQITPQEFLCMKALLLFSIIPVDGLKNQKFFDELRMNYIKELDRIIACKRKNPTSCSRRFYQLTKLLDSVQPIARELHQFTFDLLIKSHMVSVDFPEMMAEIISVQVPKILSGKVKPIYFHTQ
Estrogen receptor beta (Homo sapiens), sequence (Q92731 whole entry, looked up, the tested form may be a part): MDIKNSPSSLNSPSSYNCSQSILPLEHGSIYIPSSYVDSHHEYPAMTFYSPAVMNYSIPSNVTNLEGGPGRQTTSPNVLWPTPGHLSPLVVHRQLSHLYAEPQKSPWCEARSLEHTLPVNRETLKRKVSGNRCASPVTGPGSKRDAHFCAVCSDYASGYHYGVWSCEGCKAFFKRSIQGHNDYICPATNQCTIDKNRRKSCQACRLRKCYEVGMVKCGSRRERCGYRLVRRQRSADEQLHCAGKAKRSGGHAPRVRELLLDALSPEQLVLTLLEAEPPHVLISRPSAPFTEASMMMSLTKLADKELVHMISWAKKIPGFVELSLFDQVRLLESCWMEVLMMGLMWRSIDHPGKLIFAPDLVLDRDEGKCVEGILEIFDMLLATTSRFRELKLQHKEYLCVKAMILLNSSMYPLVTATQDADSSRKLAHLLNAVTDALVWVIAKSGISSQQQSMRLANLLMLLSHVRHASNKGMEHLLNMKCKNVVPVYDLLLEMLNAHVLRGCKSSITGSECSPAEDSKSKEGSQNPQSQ

With `O=CNNC=O`, the Potency result in assay [1], in assay [2], in assay [3], in [4], in assay [5] and in assay [6] was “inactive” throughout. For the same compound, the Potency result in assay [7] and in [8] was “inactive” each time.

On to `COC(=O)CC(C(C)=O)C(=O)OC` (stereo not given), for which the Potency entry in [1], in assay [2], in assay [3], in assay [4], in assay [5] and in assay [9] was “inactive” throughout. Besides, the Potency entry in assay [6], in assay [7] and in assay [8] was “inactive” throughout.

For `O=C1CC[C@@H](C(=O)O)N1`, the Potency entry in assay [1], in [2], in assay [3], in assay [4], in assay [5] and in assay [9] was “inactive” throughout. Further, the Potency result in assay [6] and in assay [8] was “inactive” throughout.

As for `Cc1cccc(C)c1NC(=O)c1cc(S(N)(=O)=O)c(Cl)cc1O`, the Potency result in assay [1], in assay [2], in assay [3], in assay [4], in assay [5] and in [6] was “inactive” throughout. The Potency result in assay [8] is “inactive”.

For `O=C(c1ccccc1)c1ccc(O)cc1`, the Potency result in assay [1], in assay [5], in assay [10], in [9], in [6] and in [8] was “inactive” in each case. Besides, the Potency in assay [2] was 15.5 µM (active); in assay [3], 12.3 µM (active); in assay [7] it was 49.1 µM (active).

As to `Nc1ccc(S(=O)(=O)NCc2ccccc2)cc1`, the Potency entry in assay [1], in [2], in assay [3], in assay [4], in assay [5] and in assay [6] was “inactive” each time. Further, the Potency entry in assay [8] is “inactive”.

Turning to `CCOC(=O)c1c(N)sc2c1CCN(Cc1ccccc1)C2`, the Potency entry in assay [1], in assay [3], in assay [4], in [5], in assay [6] and in [7] was “inactive” each time. Besides, the Potency result in [8] was “inactive”. Moreover, in assay [2], the Potency is 10.6 µM (active).

Take `CCN(CC)c1cccc(O)c1`: the Potency entry in assay [1], in assay [2], in [4], in assay [5], in assay [10] and in assay [9] was “inactive” each time. The Potency result in assay [6], in [7] and in assay [8] was “inactive” each time.

For `CCN(Cc1cccc(S(=O)(=O)O)c1)c1ccc(C(=C2C=CC(=[N+](CC)Cc3cccc(S(=O)(=O)O)c3)C=C2)c2ccc(O)cc2S(=O)(=O)[O-])cc1`, the Potency result in assay [1], in assay [3], in assay [4] and in assay [7] was “inactive” throughout. Also, the Potency in assay [2] was 4.67 µM (active); in [5], 16.6 µM (active).

As for `O=C(CCS)OCC(COC(=O)CCS)(COC(=O)CCS)COC(=O)CCS`, the Potency result in assay [1], in [2], in [4], in assay [6], in assay [7] and in assay [8] was “inactive” throughout.

Take `CO[C@@H]1[C@@H](OC)[C@H](C)[C@@](O)(CC(=O)O)O[C@H]1[C@H](C)[C@H]1O[C@@]2(CC[C@@](C)([C@H]3CC[C@@](C)([C@@H]4O[C@@H]([C@H]5O[C@](C)(O)[C@H](C)C[C@@H]5C)C[C@@H]4OC4C[C@H](OC)[C@@H](OC)[C@H](C)O4)O3)O2)C[C@H](O)[C@H]1C` (stereo not given in full): the Potency entry in [1], in assay [7] and in [8] was “inactive” each time. In addition, the Potency is 0.211 µM (active) in [2]; 11.9 µM (active) in assay [4]; 1.68 µM (active) in assay [5]; 1.88 µM (active) in assay [10]; 2.66 µM (active) in assay [6].

With `CC(C)COC(=O)c1ccc(O)cc1`, the Potency entry in [1], in [2], in assay [5], in assay [10] and in [6] was “inactive” each time.

Regarding `CCCCCCCCCCCCCOC(=O)CCSCCC(=O)OCCCCCCCCCCCCC`, the activity change in [1] is -0.0494% [at 18.9 µM, stronger effect = higher value]. Moreover, the activity change, negative = inhibition in assay [2] is 8.97% [at 19 µM]. Moreover, the activity, negative = inhibition in assay [4] was -0.0397% [at 19 µM]. Further, the activity change, negative = cytotoxicity in [5] is -0.499% [at 19 µM]; in assay [10], 4.18% [at 19 µM]; in assay [6] it was 3.4% [at 19 µM]. The cAMP activity change in assay [8] was -3.33% [at 18.9 µM, stronger effect = higher value].

As to `Cc1ccc2c(c1)CCCN2`, the Potency entry in assay [1], in [2], in assay [5], in assay [10], in assay [6] and in assay [7] was “inactive” in each case. Also, the Potency result in assay [8] is “inactive”.

With `CCC(CO)(CO)[N+](=O)[O-]`, the Potency entry in assay [1], in assay [2], in assay [5], in assay [10], in assay [6] and in assay [7] was “inactive” in each case. In addition, the Potency entry in [8] was “inactive”.

Consider `COC(=O)c1sccc1S(N)(=O)=O`, for which the Potency entry in assay [1], in assay [2], in assay [5], in assay [10], in assay [6] and in assay [7] was “inactive” in each case. Also, in assay [8], the Potency entry was “inactive”.

Consider `C=CC(=O)NC(C)C`, for which the Potency result in assay [1], in [2], in assay [5], in assay [10], in assay [6] and in assay [7] was “inactive” each time. Also, the Potency entry in assay [8] was “inactive”.

These data come from PubChem BioAssay (Tox21).
